Reference: the OligoGym collection

molecular target: XAGE3; test: pooled miR-30 sensor sort-seq; sequence = guide strand; conditions: shRNA

| Sequence | sensor-assay potency score (higher = more potent) |
| --- | --- |
| TGGTACACTTCTCCTCGGCCTA | -1.1 |
| TGGCATTTTAAATTGTTCTGAT | -0.221 |
| TGATCTTCTTCTCTCTCCTGAC | -1.05 |
| TCTCTCTCCTGACCAGGTGCAG | -1.38 |
| TTCTTCTCTCTCCTGACCAGGT | -0.766 |
| TTGAGTCTCAGCTGCACCCTGA | -0.3 |
| TCTCCTGACCAGGTGCAGGATC | -0.873 |
| TGCACCCTGATCTTCTTCTCTC | -0.916 |
| TCTTCTTCTCTCTCCTGACCAG | -1.02 |
| TTTCAGTTGGTGGTTCCTCTTG | -0.62 |
| TTCCTCTTGCTGAGGCTCCTCA | -0.958 |

molecular target: XAGE5; test: as above; conditions: shRNA

| Sequence | sensor-assay potency score (higher = more potent) |
| --- | --- |
| TCATCTTCTCTCTTCTGACCAG | -0.307 |
| TTTTAAATTGCTCTGATTTTGG | -0.858 |
| TTGGTGGTTCTTCTTGTTGAGG | -1.63 |
| CAAGTCGTAAACATCGTCTTGG | -0.817 |
| TTTCAGTTGGTGGTTCTTCTTG | -0.699 |
| TGAGCAAGTCGTAAACATCGTC | -0.511 |
| TTCTTCTTGTTGAGGCTCTGGC | -0.323 |
| TTCAGTTGGTGGTTCTTCTTGT | 0.414 |
| TAGGCACTTGAATCTCAGCTGC | -0.239 |
| AAGTCGTAAACATCGTCTTGGT | -0.56 |
| TATCTCCGCATTCATCCCCAGT | -1.35 |
| TTAGGCACTTGAATCTCAGCTG | 0.649 |

molecular target: XCL2; test: as above; conditions: shRNA

| Sequence | sensor-assay potency score (higher = more potent) |
| --- | --- |
| TTGATTCTGCTAACTGGCAGTC | -0.401 |
| CTTGATTCTGCTAACTGGCAGT | -1.63 |
| CTATGTGAGACTTCACTCCCTA | -0.487 |
| TTCTGCTAACTGGCAGTCGCTG | -1.02 |
| TGCTAACTGGCAGTCGCTGGGT | -0.761 |
| TAAAAGGTGAGTATAATCTCAG | -0.178 |
| TCTTGATTCTGCTAACTGGCAG | -0.712 |
| ATAATCTCAGTCCATGAGGGTG | -1.29 |
| TATAATCTCAGTCCATGAGGGT | -0.365 |
| TATGTGAGACTTCACTCCCTAC | -0.968 |
| TCTGCTAACTGGCAGTCGCTGG | -0.99 |
| TCACACAGGTCCTCCTATGTGA | -0.506 |

molecular target: XKR5; test: as above; conditions: shRNA

| Sequence | sensor-assay potency score (higher = more potent) |
| --- | --- |
| TAAGTTATTCTACTATTCCTTT | -0.571 |
| TTGTAGAACAGAACCAGACTCA | 0.203 |
| TTCTCTAATAAATATAGTGTAT | -1.07 |
| TTGATCTTAGACACATTTCCTG | 0.217 |
| TAAATTACCAGTGAGACACTGC | 0.68 |
